# Assay outcomes deposited in PubChem by National Center for Advancing Translational Sciences (NCATS).
# In the library only some 11% were active in any assay of this set; here they are far more common.
# HEK cytotox = kills HEK 293 cells; HEK 293 viability, ATP luminescence (CellTiter-Glo), 48-72 h; Potency, µM (titrated, usually from 115 µM), actives largely listed as inhibitors; 94,000 tested, 6.6% active; AID 1345083; note: nearly all actives have a fitted effect of over 60% in size
#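 Viability of HEK 293 cells, plated at 250 cells/well, was judged by cellular ATP after compound treatment for 48 or 72 hr. Luminescence was imaged 10 min after CellTiter-Glo addition at room temperature.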
# hNpr1 antagonist = blocks ANP-stimulated signaling of human Npr1 receptor; HEK293 hNpr1 GloSensor cGMP, ANP-stimulated luminescence; Potency, µM (doses to about 46.3 µM), most hits filed as inhibitors; 76,000 tested, 1.6% active; calls by dose curve; note: nearly all actives have a fitted effect of over 60% in size
#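 HEK293 cells stably expressing human Npr1 and cGMP GloSensor pGS-40F, loaded 2 h with 2% GloSensor reagent, given compound 30 min at room temperature. Luminescence read before and 20 min after 0.1 nM hNppA.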
# 3T3 cytotox = kills NIH 3T3 cells. Potency, µM (titrated, usually from 96.7 µM), most hits filed as inhibitors. 94,000 tested, 4.3% active. NIH 3T3 viability, CellTiter-Glo ATP luminescence, 48-72 h. AID 1345082; note: nearly all actives have a fitted effect of over 55% in size
#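 Luminescent ATP readout (CellTiter-Glo, 10 min RT) after 48 or 72 hr compound exposure of NIH 3T3 cells seeded at 400 cells/well in 1536-well format; quantitative HTS.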
# FLuc inh-1 = blocks purified firefly luciferase enzyme activity; purified P. pyralis luciferase, luminescence, biochemical; Potency, µM (highest dose often 115 µM), most hits filed as inhibitors; 76,000 tested, 2.5% active; AID 1347043; note: nearly all actives have a fitted effect of over 65% in size
# Target sequence (P08659 whole entry, looked up): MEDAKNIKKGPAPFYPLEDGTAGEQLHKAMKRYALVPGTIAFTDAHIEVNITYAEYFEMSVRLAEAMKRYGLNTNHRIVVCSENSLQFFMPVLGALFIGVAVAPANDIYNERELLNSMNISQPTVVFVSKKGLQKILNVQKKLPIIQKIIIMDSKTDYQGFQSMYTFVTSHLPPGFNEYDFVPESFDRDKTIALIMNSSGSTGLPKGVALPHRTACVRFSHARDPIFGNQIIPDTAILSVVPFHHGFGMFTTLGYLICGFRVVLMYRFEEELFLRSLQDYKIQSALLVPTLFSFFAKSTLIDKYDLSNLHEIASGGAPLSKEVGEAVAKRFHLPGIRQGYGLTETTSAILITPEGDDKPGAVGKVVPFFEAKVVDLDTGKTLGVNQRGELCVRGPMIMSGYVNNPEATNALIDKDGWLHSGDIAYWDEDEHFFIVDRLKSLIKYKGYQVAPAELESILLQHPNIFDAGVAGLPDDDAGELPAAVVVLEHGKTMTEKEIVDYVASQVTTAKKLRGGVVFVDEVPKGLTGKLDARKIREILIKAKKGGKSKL
#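 Luminescence read by CCD imager after adding enzyme (10nM final) to wells holding compound, titrated in qHTS. Substrates 10uM each D-luciferin and ATP; buffer 50mM Tris acetate pH 7.5, 10mM Mg acetate, Tween-20, BSA.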
# FLuc SDR -ATP = firefly luciferase binding stabilization, ATP absent. AID 1963318. 1,300 tested, 7.8% active. Potency, µM (series often up to 32.7 µM), hits mostly activators. shares compounds with FLuc inh-1. Purified FLuc-C-HiBiT, Nano-Glo HiBiT luminescence, no ATP; note: nearly all actives have a fitted effect of over 55% in size
# FLuc SDR ATP = binders stabilizing firefly luciferase, plus ATP. shares compounds with FLuc inh-1. purified FLuc-C-HiBiT + ATP, HiBiT complementation luminescence. Potency, µM (doses to about 32.7 µM), actives largely listed as activators. 1,300 tested, 8.7% active;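 note: signal reports ligand binding via conformational change of the enzyme rather than luciferase catalysis; nearly all actives have a fitted effect of over 55% in size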
# FLuc inh-2 = firefly luciferase enzyme inhibition; shares compounds with FLuc inh-1; purified FLuc-C-HiBiT enzyme, luciferin luminescence; Potency, µM (highest dose often 32.7 µM), actives largely listed as inhibitors; 1,300 tested, 42% active; AID 1963320; note: nearly all actives have a fitted effect of over 70% in size
# A number is an active result; i = inactive; ? = inconclusive; nt = no result shown. Unless noted, calls come from the whole dose curve; as a rule, active = well fitted curve in the direction sought with a large enough effect; inconclusive = small, poorly fitted or top-dose-only effect, or another doubt; inactive = no such curve, though single readings can be large; an effect the other way counts as inactive or inconclusive.
SMILES,HEK cytotox,hNpr1 antagonist,3T3 cytotox,FLuc inh-1,FLuc SDR -ATP,FLuc SDR ATP,FLuc inh-2
CNC(=O)c1cc(C2CC2)nc2c1c(C1CCN([S+](=O)([O-])c3ccc(NC(C)=O)cc3)CC1)nn2C,?,nt,i,nt,nt,nt,nt
CCN(CC)C(=O)N1CCCCCCNC(=O)[C@@H]2C[C@@H](c3nc(-c4cccnc4)no3)C[C@@H]21,i,i,?,i,nt,nt,nt
O=C(Nc1ccccc1)c1nc2c(o1)CCN(Cc1ccccc1)CC2,?,13µM,?,1µM,i,?,4.5µM
O=C(Nc1ccccc1F)c1ccc(-c2ccccc2)s1,nt,nt,nt,nt,i,?,?
Cc1ccc(Cl)cc1-n1nnc(-c2nsc(NC(=O)c3ccccc3Cl)n2)c1C,nt,nt,nt,nt,i,i,i
Cc1nc(N2CCC(NC(=O)c3ccco3)CC2)cc(C(F)(F)F)n1,i,i,i,i,nt,nt,nt
C[S+](=O)([O-])N1CCc2nc(-c3ccccc3)nc(-c3ccc(Cl)cc3)c2C1,i,i,i,i,nt,nt,nt
CCCc1nc(C)n2ccn(Cc3cccc(C#N)c3)c(=O)c12,i,i,i,i,nt,nt,nt
COc1cc(Nc2ncncc2-c2nc(-c3ccccc3)no2)cc(OC)c1OC,i,i,i,i,nt,nt,nt
CC(=O)Nc1cc(-c2nc3ccccc3s2)ccc1C,nt,nt,nt,nt,i,i,?
O=C1CC2(CCN(CC3CC3)CC2)Oc2ccccc2N1,i,i,i,i,nt,nt,nt
Cc1ccc2nc(-c3ccc(NC(=O)COc4ccccc4C(C)(C)C)cc3)sc2c1,nt,nt,nt,nt,i,i,?
CCn1cc(CN2CCC3(CC2)CC(C(=O)N2CCOCC2)N(C)C3)cn1 (centres undefined),i,nt,i,nt,nt,nt,nt
O=c1n(-c2ccc(Cl)cc2)nc2n1CCN(Cc1cccc3ccccc13)C2,i,nt,i,nt,nt,nt,nt
COc1ccc(-c2cc(N3CCCC(NC(=O)c4cc(OC)cc(OC)c4)C3)n[nH]2)cc1 (centres undefined),?,i,?,5.6µM,i,i,?
CC(=O)N1CCC(N2CC[C@H](c3nc4ccccc4s3)C2)CC1,i,i,i,?,nt,nt,nt
Cc1noc(C)c1CN1CCc2nc(C(=O)Nc3ccccc3)oc2CC1,?,18µM,?,11µM,i,i,i
CS(=O)(=O)N(C1CC1)C1CCOC2(CCN(C(=O)c3ccccc3F)CC2)C1 (centres undefined),i,i,i,i,nt,nt,nt
O=C(Nc1cccc(F)c1)c1cnc2c(c1)N(C(=O)Cc1cccc(C(F)(F)F)c1)CCC2,?,?,?,i,nt,nt,nt
COc1cc(C)ccc1OCc1cc(C(=O)NCc2n[nH]c3c2CCC3)no1,?,i,?,11.2µM,i,i,?
CCCN1CCc2nc(C(=O)Nc3ccccc3)oc2CC1,nt,nt,nt,nt,i,i,?
COc1ccc(-c2noc(Nc3ccc4c(c3)OCCO4)n2)cc1,i,?,i,0.89µM,?,?,1.6µM
COCCN1CCOc2nc(-c3cccc(N(C)C)c3)ncc2C1=O,nt,nt,nt,nt,i,?,?
COc1ccccc1CN1CCc2nc(C(=O)Nc3ccccc3)oc2CC1,?,?,?,4.5µM,i,i,?
Fc1ccc(Nc2nc(-c3ccccc3)no2)cc1,?,?,?,3.2µM,i,i,6.2µM
SMILES,HEK cytotox,hNpr1 antagonist,3T3 cytotox,FLuc inh-1,FLuc SDR -ATP,FLuc SDR ATP,FLuc inh-2
Cc1ccc(C(=O)Nc2cccc(C(=O)O)c2)cc1S(=O)(=O)N1CCCC1,nt,nt,nt,nt,?,0.078µM,0.088µM
COc1ccc(-c2cc(N3CCCC(NC(=O)c4ccncc4)C3)n[nH]2)cc1 (centres undefined),?,i,i,13µM,i,i,?
Clc1cccc(-c2nc(-c3ccccn3)no2)c1,nt,nt,nt,nt,3.94µM,?,0.989µM
O=C1CC(c2noc(-c3ccco3)n2)CN1C1CCCCC1 (centres undefined),i,i,i,i,nt,nt,nt
CCCCC(=O)Nc1cc(-c2nc3ccccc3s2)ccc1C,nt,nt,nt,nt,i,i,i
c1ccc(-c2noc(-c3cncnc3N3CCN(C4CCCCC4)CC3)n2)cc1,?,i,i,i,nt,nt,nt
CCN(CC)CCOc1ccc(-c2nc3cc(Cl)ccc3s2)cc1,nt,nt,nt,nt,i,i,?
O=C(Nc1ccc(O)c(-c2nc3ccccc3s2)c1)c1cc2ccccc2o1,nt,nt,nt,nt,i,i,i
NC(=O)Cc1c[nH]c2ncc(-c3cccc(OC(F)(F)F)c3)cc12,?,i,?,i,nt,nt,nt
COc1ccc(-c2noc(Nc3ccccc3)n2)cc1,?,10µM,i,1.1µM,i,?,2.2µM
Cc1ccc(-c2noc([C@@H]3Cc4nc[nH]c4CN3C(=O)Nc3cccc(F)c3)n2)cc1,79.4µM,?,?,10µM,i,i,?
CCOc1ncccc1C(=O)OCC(=O)Nc1ccc(-c2nc3ccc(C)cc3s2)cc1,nt,nt,nt,nt,i,i,?
CCCN1C(=O)c2ccc(-c3nc4ccccc4s3)cc2C1=O,nt,nt,nt,nt,?,i,2µM
Cc1ccc(C(=O)Nc2ccccc2C(=O)O)cc1S(=O)(=O)N1CCCCCC1,nt,nt,nt,nt,?,?,2.8µM
O=C(Nc1ccccc1C(=O)O)c1ccccc1,nt,nt,nt,nt,i,i,?
O=C1c2cnc(-c3cc4ccccc4o3)nc2OCCN1Cc1ccccc1,?,8.91µM,?,0.1µM,?,?,1.61µM
O=C(NCCn1ccn2nc(-c3ccc(F)cc3)cc2c1=O)c1ccsc1,?,i,i,i,nt,nt,nt
COc1ccc(-n2nc(C3CCCN(C(=O)c4ccc(C)cc4)C3)[nH]c2=O)cc1 (centres undefined),i,i,i,i,nt,nt,nt
Cc1nn(-c2ccc(C(F)(F)F)cc2)c(C)c1[C@@H]1C=C[C@@H](NC(=O)CC(C)(C)CC(=O)O)C1,i,i,?,i,nt,nt,nt
COc1ccc(-c2nc(C)nc3c2CN(C(=O)Cc2ccc(F)cc2)CC3)cc1,i,nt,i,nt,nt,nt,nt
CC(=O)NC1CCN(C(=O)c2coc(COc3ccc4c(c3)OCO4)n2)C1 (centres undefined),i,i,i,i,nt,nt,nt
Cc1cc(C)cc(Nc2nc(-c3ccccc3F)no2)c1,40µM,?,45µM,1.6µM,i,i,6.2µM
O=C(O)c1ccc(-c2noc(-c3ccc(C(F)(F)F)cc3)n2)cc1,nt,nt,nt,nt,?,0.44µM,0.31µM
Cc1cc(CNC(=O)C2CCCCn3nnnc32)c2[nH]c(-c3ccccc3)c(C)c2c1 (centres undefined),25.1µM,i,35.5µM,8.91µM,i,i,?
COc1ccccc1-c1ccc2ncc(Nc3ccc4c(c3)OCO4)n2n1,?,i,?,i,nt,nt,nt
Cc1ccc(-c2nc(-c3ccccn3)no2)cc1Cl,nt,nt,nt,nt,4.42µM,?,0.624µM
